Source: the supplement of paper PMC10849652
Of roughly 7,900 targets only a part is listed; those with a hit were picked by preference. About 0.6% of all pairs of compound and target were hits. Values without a mark were called inactive.

Tests used:
Assay in all cases: log2 fold change, soluble protein after heating vs DMSO (PISA); higher = thermal stabilisation; K562 cells, 10 uM, 30 min; active = over 0.2 and 3.5 SD of the protein, either way, in both replicates (recomputed)
bafetinib = compound: Cc1ccc(NC(=O)c2ccc(CN3CC[C@H](N(C)C)C3)c(C(F)(F)F)c2)cc1Nc1nccc(-c2cncnc2)n1 [bafetinib]
Method in brief: (§1)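 For each measurement, 10 μM compound was applied for 30 min to K562 cells at 2×10^6 cells/mL. Aliquots were heated for 3 min across 48°C-58°C, pooled, and extracted in PBS with 0.5% NP-40 at 4°C; the supernatant after 21,000xg for 90 min was soluble protein. This was quantified by TMTpro 16plex LC-MS/MS with channel sums equalised, and thermal stability was reported relative to control samples from duplicates, on a log2 fold-change scale.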

[1] = compound: Cc1cccc(CC(=O)N2CCc3c2ccc(-c2cn(C)c4ncnc(N)c24)c3F)n1
Method in brief: as §1

nilotinib = compound: Cc1cn(-c2cc(NC(=O)c3ccc(C)c(Nc4nccc(-c5cccnc5)n4)c3)cc(C(F)(F)F)c2)cn1 [nilotinib]
Method in brief: as §1

[2] = compound: Cc1nc(Nc2n[nH]c3c2CN(C(=O)N[C@H](CN(C)C)c2ccccc2)C3(C)C)c2sccc2n1
Method in brief: as §1

dasatinib = compound: Cc1nc(Nc2ncc(C(=O)Nc3c(C)cccc3Cl)s2)cc(N2CCN(CCO)CC2)n1 [dasatinib]
Method in brief: as §1

[3] = compound: Cc1ncc(-c2ccnc(Nc3ccc(S(C)(=O)=O)cc3)n2)n1C(C)C
Method in brief: as §1

[4] = compound: Cn1cc(-c2ccc3c(c2)CCN3C(=O)Cc2cccc(C(F)(F)F)c2)c2c(N)ncnc21
Method in brief: as §1

[5] = compound: Cn1cc(-c2ccc3nnc(C(F)(F)c4ccc5ncccc5c4)n3n2)cn1
Method in brief: as §1

tipifarnib = compound: Cn1cncc1[C@@](N)(c1ccc(Cl)cc1)c1ccc2c(c1)c(-c1cccc(Cl)c1)cc(=O)n2C [tipifarnib]
Method in brief: as §1

mubritinib = compound: FC(F)(F)c1ccc(/C=C/c2nc(COc3ccc(CCCCn4ccnn4)cc3)co2)cc1 [mubritinib]
Method in brief: as §1

[6] = compound: NC(=O)Nc1cc(-c2cccc(F)c2)sc1C(=O)N[C@H]1CCCNC1
Method in brief: as §1

[7] = compound: NC(=O)c1cnc(N[C@@H]2CCCC[C@@H]2N)nc1Nc1cccc(-n2nccn2)c1
Method in brief: as §1

[8] = compound: NC1(c2ccc(-c3nc4ccn5c(=O)[nH]nc5c4cc3-c3ccccc3)cc2)CCC1
Method in brief: as §1

[9] = compound: NCC(=O)Nc1ccc(-n2nc(C(F)(F)F)cc2-c2ccc3c(ccc4ccccc43)c2)cc1
Method in brief: as §1

entinostat = compound: Nc1ccccc1NC(=O)c1ccc(CNC(=O)OCc2cccnc2)cc1 [entinostat]
Method in brief: as §1

vorinostat = compound: O=C(CCCCCCC(=O)Nc1ccccc1)NO [vorinostat]
Method in brief: as §1

citarinostat = compound: O=C(CCCCCCNC(=O)c1cnc(N(c2ccccc2)c2ccccc2Cl)nc1)NO [citarinostat]
Method in brief: as §1

silmitasertib = compound: O=C(O)c1ccc2c(c1)nc(Nc1cccc(Cl)c1)c1ccncc12 [silmitasertib]
Method in brief: as §1

[10] = compound: O=C1NC(=O)C(c2cnc3ccccn23)=C1c1cn2c3c(cc(F)cc13)CN(C(=O)N1CCCCC1)CC2
Method in brief: as §1

[11] = compound: c1cc(OCCN2CCCCC2)cc(-c2n[nH]c3ccc(-c4nnc[nH]4)cc23)c1
Method in brief: as §1

UniProt Q15057, sequence (Q15057 whole entry, looked up): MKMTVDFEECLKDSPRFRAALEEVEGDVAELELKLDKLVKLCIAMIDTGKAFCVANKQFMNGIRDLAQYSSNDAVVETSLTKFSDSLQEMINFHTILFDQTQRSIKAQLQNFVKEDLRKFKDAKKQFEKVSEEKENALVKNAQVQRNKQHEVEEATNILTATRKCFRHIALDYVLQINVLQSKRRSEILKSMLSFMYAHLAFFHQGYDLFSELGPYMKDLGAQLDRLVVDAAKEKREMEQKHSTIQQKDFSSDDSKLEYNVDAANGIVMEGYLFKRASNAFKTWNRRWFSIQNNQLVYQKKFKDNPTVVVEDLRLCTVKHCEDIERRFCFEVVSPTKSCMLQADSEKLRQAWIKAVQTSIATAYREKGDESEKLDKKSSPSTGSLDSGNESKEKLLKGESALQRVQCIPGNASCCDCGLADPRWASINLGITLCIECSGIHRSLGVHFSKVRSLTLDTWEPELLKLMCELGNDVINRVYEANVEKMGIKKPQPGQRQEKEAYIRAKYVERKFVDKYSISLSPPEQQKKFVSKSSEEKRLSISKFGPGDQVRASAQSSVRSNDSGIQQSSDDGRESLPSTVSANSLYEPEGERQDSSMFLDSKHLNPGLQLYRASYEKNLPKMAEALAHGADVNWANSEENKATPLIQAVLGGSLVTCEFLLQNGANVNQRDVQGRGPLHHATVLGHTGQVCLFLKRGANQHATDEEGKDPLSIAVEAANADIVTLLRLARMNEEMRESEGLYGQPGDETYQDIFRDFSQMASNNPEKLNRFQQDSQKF
UniProt Q16864, sequence (Q16864 whole entry, looked up): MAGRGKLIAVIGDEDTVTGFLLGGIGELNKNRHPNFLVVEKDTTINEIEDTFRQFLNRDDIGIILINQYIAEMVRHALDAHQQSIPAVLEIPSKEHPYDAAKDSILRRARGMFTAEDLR
UniProt Q8NBU5, sequence (Q8NBU5 whole entry, looked up): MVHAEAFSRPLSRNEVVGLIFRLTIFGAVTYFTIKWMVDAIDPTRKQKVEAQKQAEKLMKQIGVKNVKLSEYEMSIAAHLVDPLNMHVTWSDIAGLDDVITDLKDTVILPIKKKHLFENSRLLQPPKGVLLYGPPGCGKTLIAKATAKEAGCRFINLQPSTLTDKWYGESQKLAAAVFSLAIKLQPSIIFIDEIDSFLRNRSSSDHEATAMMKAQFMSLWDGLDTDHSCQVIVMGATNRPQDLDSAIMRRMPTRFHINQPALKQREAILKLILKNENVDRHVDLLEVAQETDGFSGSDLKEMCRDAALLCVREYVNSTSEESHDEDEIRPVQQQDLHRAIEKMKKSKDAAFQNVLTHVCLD
UniProt Q9P287, sequence (Q9P287 whole entry, looked up): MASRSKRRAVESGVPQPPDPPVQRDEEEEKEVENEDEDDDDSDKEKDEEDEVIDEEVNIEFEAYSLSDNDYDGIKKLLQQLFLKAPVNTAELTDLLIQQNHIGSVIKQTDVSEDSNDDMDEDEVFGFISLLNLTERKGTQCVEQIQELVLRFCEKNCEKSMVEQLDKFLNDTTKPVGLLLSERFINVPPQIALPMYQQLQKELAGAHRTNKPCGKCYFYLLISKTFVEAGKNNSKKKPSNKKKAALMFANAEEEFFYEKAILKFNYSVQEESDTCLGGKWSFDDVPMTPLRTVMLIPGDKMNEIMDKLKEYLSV
UniProt Q9ULC5, sequence (Q9ULC5 whole entry, looked up): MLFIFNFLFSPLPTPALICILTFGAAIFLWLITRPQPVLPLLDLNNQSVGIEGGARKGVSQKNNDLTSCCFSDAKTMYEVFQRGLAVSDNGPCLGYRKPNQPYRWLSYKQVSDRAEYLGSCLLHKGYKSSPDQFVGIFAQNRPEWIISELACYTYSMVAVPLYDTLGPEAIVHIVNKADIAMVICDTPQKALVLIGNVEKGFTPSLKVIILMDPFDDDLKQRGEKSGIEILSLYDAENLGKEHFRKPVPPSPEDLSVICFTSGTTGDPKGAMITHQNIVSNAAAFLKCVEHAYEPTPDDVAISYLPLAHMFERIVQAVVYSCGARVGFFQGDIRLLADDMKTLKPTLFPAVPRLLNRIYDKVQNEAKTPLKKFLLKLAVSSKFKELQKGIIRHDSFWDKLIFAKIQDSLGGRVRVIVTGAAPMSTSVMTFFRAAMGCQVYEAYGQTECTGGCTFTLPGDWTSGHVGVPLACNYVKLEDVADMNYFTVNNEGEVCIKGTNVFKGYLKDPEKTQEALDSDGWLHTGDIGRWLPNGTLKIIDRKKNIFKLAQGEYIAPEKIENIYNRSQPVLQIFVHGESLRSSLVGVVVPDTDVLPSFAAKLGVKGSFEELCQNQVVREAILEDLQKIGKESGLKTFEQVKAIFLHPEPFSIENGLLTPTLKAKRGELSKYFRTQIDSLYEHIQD
UniProt P53367, sequence (P53367 whole entry, looked up): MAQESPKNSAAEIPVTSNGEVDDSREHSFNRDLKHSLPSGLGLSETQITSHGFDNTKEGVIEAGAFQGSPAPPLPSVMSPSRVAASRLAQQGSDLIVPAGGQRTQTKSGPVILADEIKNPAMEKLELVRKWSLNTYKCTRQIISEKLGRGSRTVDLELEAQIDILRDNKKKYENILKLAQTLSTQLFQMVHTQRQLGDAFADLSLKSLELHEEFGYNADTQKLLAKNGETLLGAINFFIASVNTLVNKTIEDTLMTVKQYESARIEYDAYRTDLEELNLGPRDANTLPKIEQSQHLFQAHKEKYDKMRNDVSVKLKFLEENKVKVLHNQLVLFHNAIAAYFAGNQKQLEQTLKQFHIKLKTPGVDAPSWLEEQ
UniProt P55263, sequence (P55263 whole entry, looked up): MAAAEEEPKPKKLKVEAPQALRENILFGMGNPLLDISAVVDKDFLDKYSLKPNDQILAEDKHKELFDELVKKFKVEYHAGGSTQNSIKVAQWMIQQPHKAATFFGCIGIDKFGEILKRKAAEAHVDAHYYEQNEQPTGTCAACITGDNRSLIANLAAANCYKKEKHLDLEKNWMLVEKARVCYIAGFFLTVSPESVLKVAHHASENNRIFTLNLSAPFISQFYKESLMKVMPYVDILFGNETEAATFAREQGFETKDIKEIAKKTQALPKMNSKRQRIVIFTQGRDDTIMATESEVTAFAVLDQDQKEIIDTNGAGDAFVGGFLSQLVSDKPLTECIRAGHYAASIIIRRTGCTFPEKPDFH
UniProt Q14457, sequence (Q14457 whole entry, looked up): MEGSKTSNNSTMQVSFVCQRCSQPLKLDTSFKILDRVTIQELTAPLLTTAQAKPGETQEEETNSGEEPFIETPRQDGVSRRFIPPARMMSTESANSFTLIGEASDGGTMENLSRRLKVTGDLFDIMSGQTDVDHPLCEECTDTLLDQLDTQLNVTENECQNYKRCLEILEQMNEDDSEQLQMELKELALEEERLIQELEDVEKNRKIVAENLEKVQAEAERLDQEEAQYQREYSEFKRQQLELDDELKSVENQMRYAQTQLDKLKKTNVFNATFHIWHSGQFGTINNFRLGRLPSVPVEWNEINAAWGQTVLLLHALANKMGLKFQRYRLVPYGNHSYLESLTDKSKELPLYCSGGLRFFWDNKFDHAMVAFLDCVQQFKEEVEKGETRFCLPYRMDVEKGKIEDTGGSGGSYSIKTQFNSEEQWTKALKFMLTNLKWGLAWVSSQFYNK
UniProt P49189, sequence (P49189 whole entry, looked up): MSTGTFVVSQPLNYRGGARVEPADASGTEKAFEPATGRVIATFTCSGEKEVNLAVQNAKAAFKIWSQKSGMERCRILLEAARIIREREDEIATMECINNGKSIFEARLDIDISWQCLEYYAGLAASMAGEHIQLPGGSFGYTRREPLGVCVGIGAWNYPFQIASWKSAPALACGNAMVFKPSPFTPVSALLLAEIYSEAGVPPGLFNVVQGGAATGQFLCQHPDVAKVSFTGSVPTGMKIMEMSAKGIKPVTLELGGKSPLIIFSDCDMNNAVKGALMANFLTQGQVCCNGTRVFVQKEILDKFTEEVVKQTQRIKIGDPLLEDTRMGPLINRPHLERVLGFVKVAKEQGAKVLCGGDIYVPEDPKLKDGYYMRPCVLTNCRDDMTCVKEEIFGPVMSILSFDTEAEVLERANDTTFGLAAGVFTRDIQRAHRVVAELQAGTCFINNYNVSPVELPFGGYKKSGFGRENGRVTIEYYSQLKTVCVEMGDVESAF
UniProt Q8N6D5, sequence (Q8N6D5 whole entry, looked up): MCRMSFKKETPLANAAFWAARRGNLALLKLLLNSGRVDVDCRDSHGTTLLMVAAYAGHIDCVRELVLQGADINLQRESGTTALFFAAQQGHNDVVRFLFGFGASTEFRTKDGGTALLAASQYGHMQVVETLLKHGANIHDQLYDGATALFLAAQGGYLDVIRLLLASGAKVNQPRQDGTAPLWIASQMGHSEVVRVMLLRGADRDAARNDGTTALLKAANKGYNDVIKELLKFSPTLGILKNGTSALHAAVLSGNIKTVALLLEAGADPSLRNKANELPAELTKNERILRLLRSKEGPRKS
UniProt P42330, sequence (P42330 whole entry, looked up): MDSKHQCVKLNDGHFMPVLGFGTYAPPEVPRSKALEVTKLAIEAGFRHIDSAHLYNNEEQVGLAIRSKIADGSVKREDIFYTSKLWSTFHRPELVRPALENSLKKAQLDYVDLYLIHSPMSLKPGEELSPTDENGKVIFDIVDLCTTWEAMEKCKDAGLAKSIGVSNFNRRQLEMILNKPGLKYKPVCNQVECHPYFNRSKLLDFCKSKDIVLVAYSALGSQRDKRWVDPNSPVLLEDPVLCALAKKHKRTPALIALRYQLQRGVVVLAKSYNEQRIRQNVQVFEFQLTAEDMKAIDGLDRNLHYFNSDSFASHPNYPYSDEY

Target | log2 fold change (bafetinib) | log2 fold change [1] | log2 fold change (nilotinib) | log2 fold change [2] | log2 fold change (dasatinib) | log2 fold change [3] | log2 fold change [4] | log2 fold change [5] | log2 fold change (tipifarnib) | log2 fold change (mubritinib) | log2 fold change [6] | log2 fold change [7] | log2 fold change [8] | log2 fold change [9] | log2 fold change (entinostat) | log2 fold change (vorinostat) | log2 fold change (citarinostat) | log2 fold change (silmitasertib) | log2 fold change [10] | log2 fold change [11]
ACSL5 isoform 3 (UniProt Q9ULC5) | -0.271 (active) | -0.01 | -0.055 | -0.06 | 0.062 | 0.012 | 0.066 | 0.007 | 0.043 | -0.018 | -0.007 | -0.066 | -0.042 | -0.184 | 0.081 | 0.005 | -0.035 | 0.002 | -0.103 | -0.052
BECN1 (UniProt Q14457) | 0.063 | -0.032 | 0.032 | -0.025 | -0.072 | 0.076 | -0.015 | -0.038 | -0.003 | 0.023 | 0.045 | 0.083 | -0.006 | -0.016 | -0.024 | -0.073 | -0.046 | 0.026 | -0.071 | 0.021
ADK (UniProt P55263) | 0.201 | 0 | 0.122 | 0.208 | 0.387 (active) | 0.07 | 0.006 | 0.241 | 0.291 | 0.037 | -0.071 | 0.07 | 0.12 | -0.04 | -0.087 | -0.044 | -0.02 | 0.011 | 0.232 | 0.158
ACACB (UniProt O00763) | 0.145 | -0.021 | -0.109 | -0.251 | -0.03 | -0.026 | -0.09 | -0.059 | -0.14 | -0.147 | -0.02 | -0.043 | -0.047 | 0.084 | 0.076 | 0.082 | 0.131 | 0.119 | 0.222 | -0.01
ACIN1 (UniProt Q9UKV3) | 0.022 | -0.037 | 0.086 | -0.444 (active) | 0.016 | -0.065 | 0.117 | -0.027 | 0.026 | 0.049 | -0.013 | -0.038 | 0.003 | -0.062 | -0.024 | 0.035 | 0.035 | -0.124 | 0.013 | -0.084
AKAP8L (UniProt Q9ULX6) | -0.078 | -0.039 | 0.044 | -0.02 | -0.161 | -0.052 | -0.036 | -0.14 | 0.039 | 0.003 | -0.006 | 0.153 | -0.063 | -0.098 | 0.01 | 0.088 | 0.124 | -0.012 | -0.236 | -0.067
AKR1C3 (UniProt P42330) | 0.018 | -0.03 | 0.025 | 0.004 | -0.038 | 0.078 | 0.068 | 0.557 (active) | 0.862 (active) | -0.147 | 0.119 | 0.064 | 0.235 | -0.032 | 0.106 | -0.058 | 0.049 | 0.126 | 0.211 | 0.154
BCCIP (UniProt Q9P287) | 0.048 | 0 | -0.019 | -0.022 | -0.161 | 0.03 | -0.009 | -0.006 | 0.006 | 0.001 | 0.023 | -0.008 | -0.006 | -0.04 | -0.052 | 0.045 | 0.022 | 0.049 | -0.012 | -0.079
ATP9B (UniProt O43861) | -0.042 | -0.042 | -0.147 | -0.149 | -0.067 | 0.038 | 0.037 | -0.096 | 0.121 | 0.069 | -0.58 (active) | -0.028 | 0.052 | -0.029 | -0.24 | -0.044 | 0.135 | 0.071 | 0.029 | -0.048
ALDH9A1 (UniProt P49189) | 0.023 | 0.071 | -0.08 | -0.046 | -0.105 | 0.019 | 0.047 | 0.044 | 0.099 | -0.015 | 0.079 | 0.051 | -0.024 | 0 | -0.014 | -0.209 | -0.014 | -0.033 | 0.025 | 0.055
ARFIP1 (UniProt P53367) | -0.198 | 0.077 | -0.177 | -0.148 | -0.113 | 0.05 | 0.069 | 0.461 (active) | -0.115 | -0.054 | 0.116 | -0.002 | -0.162 | 0.062 | 0.079 | 0.031 | 0.121 | -0.011 | -0.042 | -0.048
ATP6V1F isoform 2 (UniProt Q16864) | 0 | -0.053 | 0.078 | -0.03 | 0.034 | -0.028 | 0.101 | 0.132 | 0.32 | 0.045 | 0.175 | 0.221 | -0.078 | 0.143 | 0.087 | -0.092 | 0.026 | -0.042 | -0.073 | 0.026
ACAP2 (UniProt Q15057) | 0.093 | 0.052 | -0.006 | -0.05 | -0.04 | 0.051 | -0.073 | -0.051 | -0.097 | 0.016 | -0.016 | -0.075 | 0.026 | -0.035 | 0.005 | 0 | 0.029 | -0.007 | -0.078 | 0.045
ADRM1 (UniProt Q16186) | 0.238 (active) | 0.072 | 0.028 | 0.063 | -0.036 | 0.006 | -0.061 | -0.003 | 0.01 | -0.006 | -0.009 | -0.045 | -0.058 | 0.006 | -0.012 | 0.038 | 0.067 | 0 | 0.064 | -0.052
ANKRD29 (UniProt Q8N6D5) | 0.063 | -0.027 | -0.09 | -0.057 | -0.002 | 0.053 | 0.22 | 0.133 | -0.223 | 0.083 | -0.044 | -0.181 | -0.337 | -0.119 | -0.03 | 0.061 | -0.002 | 0.039 | -0.2 | -0.051
ATAD1 (UniProt Q8NBU5) | -0.007 | 0.048 | 0.02 | -0.008 | -0.033 | -0.002 | 0.037 | -0.026 | 0.014 | -0.028 | -0.036 | -0.056 | -0.015 | -0.009 | 0.038 | 0.012 | 0.032 | 0.012 | 0.197 | -0.053
